Screening results from PubChem BioAssay.
Compounds with a hit are over-represented: about 3.6% of the library has one in this group of screens.
APOBEC3G inh – APOBEC3G (human) deaminase inhibition; recombinant A3G, ssDNA deamination FAM/TAMRA fluorescence; inhibition, % at 20 µM; hit rate 0.28% among 330,000;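 active means inhibition of at least 40% at 20 µM, with no more than 30% in the related APOBEC3A deaminase screen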;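 further: plate controls were DMSO wells with A3G for no effect and wells lacking A3G enzyme for full effect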
MITF act – activators of MITF-driven TRPM1 promoter activity in SK-MEL-5 cells; SK-MEL-5 TRPM1-promoter luciferase, 24 h; % of positive control, neutral wells = 0; activation, % at 12.5 µM; hit rate 0.75% among 300,000;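 active means mean activation of at least 80% with every replicate also reaching 80%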;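 further: 0% = neutral control wells and 100% = parthenolide positive control wells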
PHOSPHO1 block – PHOSPHO1 (human) inhibition; Q8TCT1; recombinant PHOSPHO1, absorbance phosphatase assay; inhibition, % at 13.3 µM; hit rate 1.1% among 290,000; in the data active means inhibition above about 60%
Target sequence (Q8TCT1 whole entry, looked up): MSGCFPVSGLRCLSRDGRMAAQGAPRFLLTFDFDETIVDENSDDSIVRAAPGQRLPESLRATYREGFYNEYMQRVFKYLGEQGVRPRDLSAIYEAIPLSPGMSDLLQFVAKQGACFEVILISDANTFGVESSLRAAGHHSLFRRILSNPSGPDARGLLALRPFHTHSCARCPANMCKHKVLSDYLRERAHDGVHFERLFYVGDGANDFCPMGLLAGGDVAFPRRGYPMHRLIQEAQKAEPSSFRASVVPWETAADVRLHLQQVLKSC
A3A deaminase – inhibitors of human APOBEC3A DNA deaminase. inhibition, % at 20 µM. P31941. hit rate 0.41% among 330,000. recombinant A3A, FAM/TAMRA ssDNA deamination fluorescence. AID 493011;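 active means at least 40% inhibition at 20 µM here, with at most 30% in a related deaminase screen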;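 further: plate controls were A3A with DMSO for no effect and wells lacking A3A enzyme for full effect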
Target sequence (P31941 whole entry, looked up): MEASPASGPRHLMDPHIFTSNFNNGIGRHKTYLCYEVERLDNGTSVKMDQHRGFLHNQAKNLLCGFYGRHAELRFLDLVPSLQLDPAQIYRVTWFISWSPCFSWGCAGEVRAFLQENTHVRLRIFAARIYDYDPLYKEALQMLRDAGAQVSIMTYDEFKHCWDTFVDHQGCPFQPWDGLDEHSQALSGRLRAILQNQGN
esBAF inh – SWI/SNF esBAF complex inhibition; AID 602393; mouse ES cells, Bmi1-luciferase knock-in reporter, 24 h; 100% = twice the neutral-well signal; hit rate 2% among 350,000; reporter increase, % at 12.5 µM; in the data active means activation above about 40%;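 further: 0% = median of the plate's neutral control wells and 100% = double that signal; a rise in the Bmi1 reporter signal indicates esBAF inhibition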
Wnt bcat act – activates Wnt/beta-catenin signaling in a reporter cell assay; activator, plate reader; activation, % at 9.35 µM; hit rate 1.2% among 300,000; AID 743398; in the data active means activation above about 30%, passing the limit was not always enough;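 further: 0% = neutral control wells and 100% = positive control wells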
An asterisk follows results filed as active; ? = inconclusive; nt = no result given.

SMILES	APOBEC3G inh	MITF act	PHOSPHO1 block	A3A deaminase	esBAF inh	Wnt bcat act
OC(c1ccccc1)c1ncc(-c2ccc(Cl)cc2)[nH]1 (stereo not drawn)	nt	nt	nt	nt	47*	-4
O=C(Nc1ccc(F)cc1)c1ccc2nsnc2c1	-5	77	34	0	?	39*
O=C(N/N=C/c1ccc([N+](=O)[O-])cc1)c1cccs1	-13	nt	-6	-2	nt	38*
CO[C@H](CN(C)C(=O)c1ccccc1F)[C@@H](C)CN([C@H](C)CO)S(=O)(=O)c1ccccc1	nt	nt	nt	nt	-1	nt
COc1ccc(CSc2nnnn2-c2ccccc2)cc1	-5	19	9	-4	5	nt
C[C@@H]1CN([C@@H](C)CO)C(=O)c2cc(NS(=O)(=O)c3cccs3)ccc2O[C@@H](C)CCCCO[C@H]1CN(C)S(=O)(=O)c1cn(C)cn1	nt	nt	nt	nt	5	nt
O=C(NCC(c1ccc(F)cc1)N1CCOCC1)c1c(F)cccc1F (stereo not drawn)	-6	3	34	0	3	39*
O=C(Nc1ccccc1)C1=C[C@@H](c2ccc3c(c2)OCO3)C[C@@H](OCCCCO)O1	-10	73	nt	-5	67*	22
Cc1ccc(OCC(=O)N2CCc3ccccc32)cc1	-3	59	-6	-4	41	26
Cc1cccc(NC(=O)c2cnn3ccccc23)c1C	-1	?	37	1	42*	-1
CC(=O)Nc1cccc(NC(=O)Cc2cccs2)c1	-4	2	19	0	0	-1
O=C(CCCOc1ccc(Cl)cc1)N1CCCCCC1	0	43	-18	2	62*	nt
Cc1ccccc1OCC(=O)Nc1sc2c(c1C#N)CCC2	-1	36	18	1	47*	-1
Cc1ccc(S(=O)(=O)NCc2ccc(C(=O)N3CCN(c4ccccc4)CC3)cc2)cc1	-1	3	73*	0	1	-2
COc1cccc(S(=O)(=O)N2CC[C@H]3[C@@H](CO)N(C)c4ccc(C5=CCCCC5)cc4[C@H]32)c1	nt	nt	nt	nt	-4	nt
COc1cc(OC)c(C2=Nc3ccc(Br)cc3C(c3ccccc3)N2CC(=O)NN)cc1OC (stereo not drawn)	-5	3	3	0	nt	37*
N#Cc1cc2cc3c(cc2nc1SCC(=O)N1CCCC1)OCCO3	-4	87*	9	-2	22	nt
CC(C)NC(=O)c1ccc(-c2ccccc2C(F)(F)F)o1	-3	76	-15	-1	47*	nt
C[C@@H]1CN([C@H](C)CO)S(=O)(=O)c2ccc(C#CC3CCCC3)cc2O[C@H]1CN(C)C	nt	nt	nt	nt	-2	nt
O=C(C[C@@H]1CC[C@@H]2[C@H](COC[C@@H](O)CN2CC2CCOCC2)O1)NCC1CC1	nt	nt	nt	nt	0	nt
CC(Oc1ccc(Cl)cc1Cl)c1nc(-c2ccc(NC(=O)c3ccco3)cc2)no1 (stereo not drawn)	-6	nt	5	1	50*	nt
CCS(=O)(=O)Nc1ccc2c(c1)C(=O)N(C)C[C@@H](OC)[C@@H](C)CN(C(=O)c1ccc3c(c1)OCO3)[C@H](C)CO2	nt	nt	nt	nt	1	nt
O=C(NCC(c1ccco1)N1CCOCC1)c1ccc(F)cc1 (stereo not drawn)	-3	0	nt	1	nt	2
Cc1ccc(S(=O)(=O)NN=Cc2ccco2)cc1	nt	nt	nt	nt	5	-2
COCC#Cc1cnc2c(c1)C(=O)N([C@H](C)CO)C[C@H](C)[C@H](CN(C)Cc1ccc(F)cc1)O2	nt	nt	nt	nt	-2	nt
SMILES	APOBEC3G inh	MITF act	PHOSPHO1 block	A3A deaminase	esBAF inh	Wnt bcat act
CCC(C)NC(=O)c1cc(CC(C)C)on1 (stereo not drawn)	-1	nt	-6	-3	54*	10
CN(Cc1ccccc1)C(=O)c1ncn(Cc2ccccc2)c1C(=O)N(C)Cc1ccccc1	-2	9	nt	1	0	-5
O=C(c1cccn2c(=O)c3ccccc3nc12)N1CCN(c2ccccn2)CC1	0	12	11	1	-3	nt
O=C(Nc1ccc(S(=O)(=O)N2CCCC2)cc1)c1cccs1	-7	6	60*	2	nt	nt
COC(=O)c1sccc1NC(=O)Nc1cccc(C(C)=O)c1	0	1	31	2	1	-1
CCCNC(=O)N(C)C[C@@H]1Oc2ncc(C#CC3CC3)cc2C(=O)N([C@@H](C)CO)C[C@H]1C	nt	nt	nt	nt	-11	nt
